What follows are sequences tested on PPARg:RXRa 90nM:30nM, anti-RXR (NR concentration 90 nM, RXRa partner concentration 30 nM) (assay: PBM binding z-score (relative to random genomic background probes); higher = stronger binding; sequences stand for … in GC…GCGATTGACAGCGTAGAATGAAGG).
How it was run: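 Binding buffer was PBS pH 7.4 with 2% milk, 0.02% Triton X-100, 1 mM DTT, 0.2 mg/mL BSA and 0.4 mg/ml salmon testes DNA. In it, ligand-free nuclear receptor dimers were incubated 1 h on custom Agilent 4×180K protein-binding microarrays carrying double-stranded probes. Antibodies against each partner (one per run) detected binding, and z-scores were calculated against random background probes after regression normalization of scanned fluorescence.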
For TCAGACAGGTGAAGGTAACCCAGGTACGCAGTCG, the PBM binding z-score was 2.77.
In the case of CCTTACGGGTCAAGGTTATAACACGGGTGGTACG, the PBM binding z-score was 3.94.
CAAACTAGGTCACGAAGGGTCAAAGTCGAATGAC showed a PBM binding z-score of 8.2.
In the case of GGAACGAGGGCAAAGTCGATAGCATCTGTCGACG, the PBM binding z-score was 2.36.
With TGAATGAGGTTATAAGAACAGGGAACGTTGCAAA the PBM binding z-score was 1.08.
For CCTAGCAGGCCAGGGTCACTAAAGCATTTCGCTT, the PBM binding z-score was 0.422.
With ATCGAAAGGTCGAGGTGAATATAGAGAAAGGGAA the PBM binding z-score was 2.95.
Work on GCATATAGGTAATACAAGGTGAAAGTGCGATTGT yielded a PBM binding z-score of 2.
Work on AATACAGGGTCACTAGGCCATAGTAGGTACGAAT yielded a PBM binding z-score of 5.88.
For GCTTCTAGGTCAACTGATGGTCAGCTAAAGCTCG, the PBM binding z-score was 5.05.
In the case of TCATATAGGTAAATGCTAGGTGACAGTCCGATCT, the PBM binding z-score was 2.54.
For CCTACTGGGCCATTCAGAGGTCATTCATCATATG, the PBM binding z-score was 2.26.
TCATATAGTTAAAGGTGAAAGTCGAACGATATGA was tested, and the PBM binding z-score was 3.79.
CCTTACGGGTCACGGACAGGTTATAGCATTTGGA gave a PBM binding z-score of 5.44.
CCGACTGGGGCATAAGGTTACGATAAGCCAGCCC gave a PBM binding z-score of 3.22.
Work on GCTAGCAGGCCATTTGGCTCACTCAATGACGGGC yielded a PBM binding z-score of -0.656.
Sequence CCTACTGGGCCAAAGTTCATTGATTCCAATGCTC has a PBM binding z-score of 11.8.
ACAGACCGGTGAGTGAAGGTAACTCAGCTGGACG was tested, and the PBM binding z-score was -1.01.
Sequence TCTGCTAGGTCAACGACGGTCAGCTAATCTGCTA has a PBM binding z-score of 2.26.
ACTAGTTGGTCAGTTGAGGTCACACACAATTCGG gave a PBM binding z-score of 1.69.
Work on ACTTACGGGTCAACGAGGTTAGAGCACGCGTATA yielded a PBM binding z-score of 4.13.
TTACCAAGGTGAGCTAAGGTCGTTGATCCAACTC gave a PBM binding z-score of 0.771.
In the case of CGAACGAGGGCATGAGTTGATAGCCAATGCCGAT, the PBM binding z-score was 0.727.
Work on ATCTCTAGGTAAAAGTTCAGTGGATCCCGAGGAT yielded a PBM binding z-score of 8.5.
For GCTGCTAGTTCAGGTTGGTCAGCTAACGGGTACG, the PBM binding z-score was -0.226.
For TCATATCGGTAAATGCTAGGTGAAAGTCCGATCT, the PBM binding z-score was 2.84.
Sequence ATGGAAAGGTCGAGGTGAGTATAGAGAAAGGGAA has a PBM binding z-score of 2.83.
Sequence CGAACTAGGTAATTGACAGGACAGTGAATAGTAA has a PBM binding z-score of 0.213.
Sequence TAGCCCAGGTCATGCGGGCCAGTATAGTGTCGGC has a PBM binding z-score of 1.35.
Work on CCTACTGGGCCATCATGTCATTGATATCAACGTT yielded a PBM binding z-score of 1.35.
In the case of TATACAGGCTCAAAGGCCAGAGTACGAATGTCGA, the PBM binding z-score was 1.4.
ATCTCTAGGTAAAGCTAGTTCAGTGAATGCAAAT was tested, and the PBM binding z-score was 0.224.
For ATCTCTAGGTAAACATAGTTCAGTGAATGCAAAT, the PBM binding z-score was 0.945.
For CCAGACAGGTGAGAAGGTATCTCAGCCTCGATTA, the PBM binding z-score was -0.148.
ATCGAGAGGTCGAAGGTGAGTATACCCACCCGAA was tested, and the PBM binding z-score was 3.84.
CCTACTGGACCAAAGGTCATTGATTCCAATGCTC gave a PBM binding z-score of 10.8.
For CGTCCAAGGTCAGCAGGCCAGTGAAAGCGACGTG, the PBM binding z-score was 1.84.
Sequence AGAATGACGTTACCAAAGATCAGGGAAACGCTTG has a PBM binding z-score of 0.17.
For TCTGGGAGGACACGAAGGTCAGAGCTTTCCAGAG, the PBM binding z-score was 1.53.
ATACCAAGGTGATCGTGAGGTCGTTGTTACTAAC showed a PBM binding z-score of 0.535.

Source: the supplement of paper PMC6555819
